The structures appear in SMILES notation. The source made the active and inactive calls.

Assay [1] is described as follows: compounds binding Alexa647 anti-His antibody – biochemical, small-molecule microarray, 635 nm fluorescence, artefact control for SMM control protein annotation, primary screen (AID 1128).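 Further: score merges feature fluorescence with signal-to-noise for each printed compound spot.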 The following applies: higher = more signal.
Assay [2] concerns Human papillomavirus type 1a E7 protein (residues 1-88). Kind of assay: HPV1a E7 small-molecule binders, primary screen, biochemical, small-molecule microarray, residues 1-88, 635 nm (AID 1129). The following applies: small-molecule microarray binding, fluorescence 635 nm; higher = more signal.
Assay [3] has as its target Focal adhesion kinase 1 (Homo sapiens) (UniProt Q05397). Nature of the assay: PTK2 protein binding on printed compound slides – biochemical, small-molecule microarray, 635/667 nm fluorescence, BSA, DTT, primary screen (AID 1130).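 Further: composite of spot emission at 667 nm and signal to noise over triplicate slides.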 The following applies: 635 nm fluorescence, higher = more signal.
Assay [4] relates to Fibrinogen (Alexa647-labelled). Nature of the assay: Alexa647-fibrinogen binding to printed small molecules – biochemical, small-molecule microarray, 635/667 nm fluorescence, artefact control for SMM control-protein annotation, profiling panel (AID 1131).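 Further: z-score merges 667 nm fluorescence with per-spot signal-to-noise over triplicate slides.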 The following applies: fibrinogen-A647 binding fluorescence, higher = more signal.
Assay [5] concerns the target Follistatin (Homo sapiens) (UniProt P19883). Nature of the assay: FST protein binding to printed compounds – biochemical, small-molecule microarray, 635/667 nm fluorescence, primary screen (AID 1132). The following applies: 635 nm fluorescence, higher = more signal.
The target in assay [6] is Fibroblast growth factor 2 (Homo sapiens) (UniProt P09038). Nature of the assay: basic fibroblast growth factor binding to printed compounds – biochemical, small-molecule microarray, 635/667 nm fluorescence, primary screen (AID 1133). The following applies: FGF2, fluorescence 635/667, higher = more signal.
Sequence of Fibroblast growth factor 2 (Homo sapiens) (P09038 whole entry, looked up): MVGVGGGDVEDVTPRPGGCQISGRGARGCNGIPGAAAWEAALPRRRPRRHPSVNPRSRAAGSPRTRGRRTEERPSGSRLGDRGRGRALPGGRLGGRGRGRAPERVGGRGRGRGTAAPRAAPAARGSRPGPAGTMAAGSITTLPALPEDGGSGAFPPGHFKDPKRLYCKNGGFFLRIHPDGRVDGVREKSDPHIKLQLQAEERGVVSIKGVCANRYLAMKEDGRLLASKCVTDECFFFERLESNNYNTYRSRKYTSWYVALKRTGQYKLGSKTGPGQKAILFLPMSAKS
A short description of assay [7]: JC-1 mitochondrial potential readout, lung cancer cells – cell-based, A549, JC-1 fluorescence, basal, 24 h, 100 nL, profiling panel (AID 1138).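 Further: A549 lung adenocarcinoma cells under basal conditions with no added stimulus; test concentration not given here.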 The following applies: higher = more signal.
A further assay has as its system Lefty1. Kind of assay: Lefty1 protein binding to printed compounds – biochemical, small-molecule microarray, 635/667 nm fluorescence, primary screen (AID 1139). The following applies: fluorescence 635/667, higher = more signal.
Assay [8] has as its system wheat germ agglutinin (Triticum aestivum), Alexa647-labelled. Nature of the assay: Alexa647-WGA lectin binding to printed small molecules – biochemical, small-molecule microarray, 635/667 nm fluorescence, artefact control for SMM control-protein annotation, profiling panel (AID 1140).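 Further: score merges 667 nm feature emission with signal to noise over triplicate slides.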 The following applies: WGA-A647 binding, 635 nm fluorescence, higher = more signal.
The target of assay [9] is Luciferin 4-monooxygenase (Photinus pyralis) (UniProt P08659). Nature of the assay: inhibition of purified Photinus pyralis luciferase – biochemical, luminescence, purified enzyme, 2006 set, primary screen (AID 1141).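 Further: cell-free assay with purified firefly luciferase at 100 ng per well in PBS; test concentration not given here.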 The following applies: purified firefly luciferase, SteadyGlo luminescence, 30 min; higher = more signal, called active from +8 up or from −8 down.
Sequence of Luciferin 4-monooxygenase (Photinus pyralis) (P08659 whole entry, looked up): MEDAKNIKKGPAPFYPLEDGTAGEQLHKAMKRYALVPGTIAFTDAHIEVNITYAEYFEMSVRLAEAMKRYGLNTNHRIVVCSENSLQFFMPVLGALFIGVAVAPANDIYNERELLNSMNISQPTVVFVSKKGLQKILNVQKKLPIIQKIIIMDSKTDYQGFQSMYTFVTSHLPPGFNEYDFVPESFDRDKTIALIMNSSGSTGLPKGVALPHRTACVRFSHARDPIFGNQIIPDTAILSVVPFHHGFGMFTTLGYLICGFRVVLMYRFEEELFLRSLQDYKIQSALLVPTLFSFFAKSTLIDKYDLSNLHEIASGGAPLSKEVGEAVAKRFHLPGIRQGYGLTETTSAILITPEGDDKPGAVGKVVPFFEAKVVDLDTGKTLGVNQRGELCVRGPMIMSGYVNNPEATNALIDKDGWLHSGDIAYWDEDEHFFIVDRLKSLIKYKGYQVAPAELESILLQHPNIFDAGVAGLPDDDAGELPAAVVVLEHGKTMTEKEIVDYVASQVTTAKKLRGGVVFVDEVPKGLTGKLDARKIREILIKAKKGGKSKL

Sequence of Follistatin (Homo sapiens) (P19883 whole entry, looked up): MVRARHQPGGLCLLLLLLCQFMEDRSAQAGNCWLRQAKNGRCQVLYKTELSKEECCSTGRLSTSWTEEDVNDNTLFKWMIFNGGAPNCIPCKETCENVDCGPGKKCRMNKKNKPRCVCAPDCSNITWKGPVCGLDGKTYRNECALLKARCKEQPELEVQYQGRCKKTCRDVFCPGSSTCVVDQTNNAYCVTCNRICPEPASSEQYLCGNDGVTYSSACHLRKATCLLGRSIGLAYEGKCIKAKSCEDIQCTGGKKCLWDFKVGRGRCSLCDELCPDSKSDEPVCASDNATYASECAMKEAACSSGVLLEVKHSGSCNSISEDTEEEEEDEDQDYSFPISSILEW
Sequence of Focal adhesion kinase 1 (Homo sapiens) (Q05397 whole entry, looked up): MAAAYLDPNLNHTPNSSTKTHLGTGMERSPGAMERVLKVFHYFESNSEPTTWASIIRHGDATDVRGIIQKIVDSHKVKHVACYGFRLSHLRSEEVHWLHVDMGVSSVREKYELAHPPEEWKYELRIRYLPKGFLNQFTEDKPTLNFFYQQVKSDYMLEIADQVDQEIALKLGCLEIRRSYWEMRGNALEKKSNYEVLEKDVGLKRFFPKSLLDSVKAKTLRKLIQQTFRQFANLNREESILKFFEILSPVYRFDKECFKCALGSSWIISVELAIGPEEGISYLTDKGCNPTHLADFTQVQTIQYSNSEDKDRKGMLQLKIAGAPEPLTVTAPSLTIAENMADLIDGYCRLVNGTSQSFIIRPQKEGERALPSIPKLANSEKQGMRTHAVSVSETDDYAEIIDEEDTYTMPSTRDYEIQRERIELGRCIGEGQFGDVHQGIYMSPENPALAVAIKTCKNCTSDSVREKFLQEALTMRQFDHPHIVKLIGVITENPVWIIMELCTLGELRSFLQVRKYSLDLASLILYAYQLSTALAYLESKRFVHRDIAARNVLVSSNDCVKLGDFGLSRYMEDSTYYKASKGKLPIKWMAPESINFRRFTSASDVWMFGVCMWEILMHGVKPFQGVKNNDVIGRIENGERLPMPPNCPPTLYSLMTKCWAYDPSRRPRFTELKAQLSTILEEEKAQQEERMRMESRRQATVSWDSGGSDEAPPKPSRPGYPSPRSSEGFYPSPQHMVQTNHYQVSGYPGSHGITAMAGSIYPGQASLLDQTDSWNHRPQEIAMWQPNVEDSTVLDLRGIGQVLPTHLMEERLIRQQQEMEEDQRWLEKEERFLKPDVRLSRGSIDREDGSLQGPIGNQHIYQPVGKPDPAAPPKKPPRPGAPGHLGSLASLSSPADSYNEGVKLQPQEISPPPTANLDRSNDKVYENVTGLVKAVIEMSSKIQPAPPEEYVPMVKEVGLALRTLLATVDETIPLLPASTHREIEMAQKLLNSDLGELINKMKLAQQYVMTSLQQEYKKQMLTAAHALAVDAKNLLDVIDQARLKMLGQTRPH

Turning to `CC(=O)OC[C@H]1O[C@@H](ON=C(C)CCN2CCCc3nc(C)c(C)cc32)[C@H](OC(C)=O)[C@@H](OC(C)=O)[C@@H]1OC(C)=O`, the composite z-score in assay [1] was found to be 0.269; in [2] it was 1.15; in [3], 0.36; in assay [4] it was 0.602; in assay [5], 0.881; in assay [6], 0.664. Besides, the results for the composite z-score (with Lefty1; in assay [8]) were 0.889 and 0.476, respectively. For the same compound, the z-score in [7] is -1.13; in assay [9] it was 0.788 (inactive).
As to `COC(=O)C=CCCc1coc(C=CCNC(=O)OC)n1`, the composite z-score is 0.803 in assay [1]; -0.259 in assay [2]; 0.256 in assay [3]; 0.247 in assay [4]; 1.15 in [5]; 1.04 in assay [6]. Moreover, the figures for the composite z-score (in the assay with Lefty1; in assay [8]) were 1.37 and 0.0559, respectively. Further, the values for the z-score in assay [7] and in assay [9] were -1.15 and 0.122 (inactive), respectively.
Turning to `CO[C@H]1COC(=O)[C@@H](C)COC(=O)[C@H](C)NC(=O)CC=C[C@H]1C`, the composite z-score in [1] is -0.79; in [2], -0.764; in assay [3] it was -0.113; in assay [4] it was -0.47; in assay [5] it was 1.31; in assay [6] it was 0.871. Further, the composite z-score in the assay on Lefty1 is 1.58; in assay [8] it was -0.379. Further, the z-score in assay [7] is 0.853; in assay [9] it was -0.185 (inactive).
`CC(=O)OC[C@H]1O[C@H](C#Cc2ccccc2)C=C[C@@H]1OC(C)=O`: the composite z-score was -0.223 in assay [1]; 0.262 in [2]; -0.203 in assay [3]; 0.81 in [4]; 0.272 in assay [5]; 0.271 in assay [6]. Also, the composite z-score in the assay on Lefty1 was 0.517; in [8], -0.361. The z-score in assay [7] is 0.277; in assay [9] it was -2.26 (inactive).
As to `COc1ccc(COC(=O)NN=C2C[C@@H](O)[C@@H](O)[C@@H]3[C@@H]4C(=O)N(Cc5ccccc5)C(=O)[C@@H]4CC[C@H]23)cc1`, the composite z-score is -0.382 in assay [1]; -0.111 in assay [2]; 0.0115 in assay [3]; -0.519 in assay [4]; -0.311 in assay [5]; -0.977 in [6]. Besides, the values for the composite z-score (in the assay with Lefty1; in [8]) were -0.403 and 0.266, respectively. The results for the z-score in [7] and in assay [9] were 0.235 and 0.893 (inactive), respectively.
Turning to `COC(=O)[C@@H]1CC[C@H](C)[C@@H](c2ccc(C)cc2)N1C(=O)c1ccc(C=NO[C@@H](C)c2cn([C@H](CO)Cc3ccccc3)nn2)cc1`, the composite z-score was 1.37 in [1]; 1.13 in assay [2]; 0.262 in assay [3]; 0.648 in assay [4]; 0.717 in assay [5]; 1.16 in assay [6]. For the same compound, the composite z-score in the assay with Lefty1 came out at 1.23; in assay [8], 0.147. For the same compound, the values for the z-score in [7] and in [9] were 1.04 and -0.249 (inactive), respectively.
Regarding `C=CC[C@@H]1C=C[C@H](ON=C(C)CCC(=O)OC[C@H]2O[C@H](C#Cc3ccccc3)C=C[C@@H]2Oc2ccc(C)cc2)[C@@H](CO)O1`, the composite z-score in assay [1] was -0.443; in [2] it was 0.828; in assay [3] it was -0.0073; in assay [4], 0.955; in [5], 0.656; in assay [6], 0.42. In addition, the values for the composite z-score (in the assay on Lefty1; in assay [8]) were 0.842 and -0.0056, respectively. Also, the z-score in [7] was -0.0271; in [9] it was 0.666 (inactive).
`COC(=O)CC=C[C@H](C)[C@@H](OCc1cccc(Br)c1)[C@@H](C)[C@H](OC)C1CCCCC1`: the composite z-score was 0.0864 in assay [1]; -1.06 in [2]; -0.484 in assay [3]; -1.74 in assay [4]; 0.22 in [5]; -0.0877 in assay [6]. Besides, the composite z-score in the assay on Lefty1 worked out at 0.525; in [8] it was 0.325. The z-score is 1.74 in [7] and -3.27 (inactive) in [9].
As to `CCOC(=O)[C@H](CC(C)C)NC(=O)CCC1CC(OC(=O)NCc2cccc3ccccc23)CC2(CCCC(COC(=O)NCCc3ccc(Cl)cc3)O2)O1` (stereo not given in full), the composite z-score is 0.372 in assay [1]; 0.484 in assay [2]; 0.218 in [3]; 0.635 in assay [4]; 0.547 in assay [5]; 0.352 in [6]. In addition, the composite z-score in the assay with Lefty1 is 0.863; in [8], 0.844. For the same compound, the figures for the z-score in assay [7] and in assay [9] were 0.31 and 0.226 (inactive), respectively.
`O=C1[C@H]2[C@H]3[C@H](O)[C@H](O)CC(=NOCc4ccccc4)[C@H]3CC[C@H]2C(=O)N1Cc1ccc2c(c1)OCO2`: the composite z-score is -0.169 in assay [1]; 0.186 in assay [2]; -0.175 in [3]; 0.632 in assay [4]; 0.214 in [5]; 0.533 in [6]. Besides, the composite z-score was 0.397 in the assay with Lefty1 and 0.492 in assay [8]. In addition, the z-score in [7] was -0.626; in assay [9], 1.23 (inactive).
As to `C[C@@H](c1ccccc1)N1C(=O)[C@H]2[C@H]3[C@H](O)[C@H](O)CC(=NO[C@@H]4O[C@H](CO)[C@@H](O)[C@H](O)[C@H]4O)[C@@H]3CC[C@H]2C1=O`, the composite z-score in assay [1] was 0.26; in [2], 0.585; in assay [3], -0.0533; in assay [4], 0.19; in assay [5], 0.31; in assay [6], 0.281. For the same compound, the figures for the composite z-score (in the assay on Lefty1; in [8]) were 0.351 and -0.0604, respectively. In addition, the results for the z-score in assay [7] and in [9] were 0.269 and 0.351 (inactive), respectively.
`O=C1C=C[C@@H](O)[C@@H]2[C@@H]3C(=O)N(c4ccc(F)cc4F)C(=O)[C@@H]3CC[C@@H]12`: the composite z-score is -0.0956 in assay [1]; 0.437 in [2]; 0.103 in [3]; 0.61 in assay [4]; 0.791 in [5]; 0.602 in assay [6]. Besides, the composite z-score in the assay on Lefty1 was determined as 0.564; in assay [8], 0.215. Besides, the z-score in [7] is 0.784; in [9], -1.71 (inactive).
Consider `CCOC(=O)[C@H](Cc1ccccc1)NC(=O)OC1CC(CCC2CC(CC)=NO2)OC2(CCCC(COC(=O)NCCC(C)C)O2)C1` (stereo not given in full), for which the composite z-score in assay [1] was determined as 0.272; in [2] it was 0.55; in assay [3], 0.271; in assay [4] it was 0.305; in [5], 0.0871; in assay [6] it was 0.342. Moreover, the results for the composite z-score (with Lefty1; in [8]) were -0.033 and 0.668, respectively. In addition, the z-score in [7] is -0.0991; in assay [9] it was 0.772 (inactive).
Turning to `COc1ccc(O[C@H]2C=C[C@@H](c3ccccc3)O[C@@H]2COC(=O)CCC(C)=NO[C@@H]2O[C@H](COC(C)=O)[C@@H](OC(C)=O)[C@H](OC(C)=O)[C@H]2OC(C)=O)cc1`, the composite z-score in assay [1] was 0.487; in [2], 0.795; in [3], -0.234; in assay [4] it was 0.708; in assay [5], 0.293; in [6] it was 0.641. Further, the results for the composite z-score (in the assay with Lefty1; in assay [8]) were 0.742 and 0.262, respectively. Also, the z-score in assay [7] was -0.388; in assay [9], 1.16 (inactive).
Turning to `CC(C)CON=C1C[C@@H](O)[C@@H](O)[C@@H]2[C@@H]3C(=O)N(C4CCCCC4)C(=O)[C@@H]3CC[C@H]12`, the composite z-score is 0.55 in assay [1]; 0.666 in assay [2]; 0.005 in assay [3]; 0.657 in [4]; 0.346 in assay [5]; 0.781 in [6]. The composite z-score turned out to be 0.837 in the assay on Lefty1 and 0.812 in [8]. The values for the z-score in assay [7] and in assay [9] were 0.246 and -0.266 (inactive), respectively.
Take `COc1ccc(O[C@H]2C=C[C@@H](c3ccccc3)O[C@@H]2CON=CC[C@@H]2C=C[C@H](OC(C)=O)[C@@H](COC(C)=O)O2)cc1`: the composite z-score in [1] is 2.11; in assay [2], -0.311; in assay [3], 0.178; in assay [4], 0.516; in assay [5], 0.229; in assay [6], 0.107. For the same compound, the composite z-score came out at 0.257 in the assay on Lefty1 and 0.807 in [8]. In addition, the z-score in [7] was 0.124; in assay [9] it was -0.354 (inactive).
On to `CC(C)(C)N1C(=O)[C@H]2[C@H]3[C@H](O)[C@H](O)CC(=O)[C@@H]3CC[C@H]2C1=O`, for which the composite z-score was -0.0303 in assay [1]; 0.237 in assay [2]; -0.0066 in assay [3]; -0.642 in assay [4]; 0.539 in [5]; 1.08 in assay [6]. For the same compound, the results for the composite z-score (in the assay with Lefty1; in assay [8]) were 0.49 and 0.138, respectively. In addition, the z-score was -0.662 in assay [7] and 0.166 (inactive) in assay [9].

The values above are taken from PubChem BioAssay.
